This is a sample that favours compounds with a hit; in the whole collection about 11% have one here.
Pf growth 48h = Primary qHTS for delayed death inhibitors of the malarial parasite plastid, 48 hour incubation; P. falciparum luciferase growth in erythrocytes, 48 h; Potency, µM (highest dose often 28.7 µM), for inactives: at the highest dose activity change, negative = inhibition, most hits filed as inhibitors; 310,000 compounds, 5.9% hits; note: % is set by controls: 0 for no effect and ±100 for the full control effect
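Compounds are pin-transferred into medium, infected erythrocytes (2% hematocrit, 0.1% parasitemia final) are added, and plates sit one parasite generation at 37 C in 5% CO2. Detection reagent is then added and luminescence measured.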
HCV inhibitor = qHTS Assay for Inhibitors of Hepatitis C Virus (HCV) | Huh7.5.1 HCVcc-Cre infection, luciferase reporter, 44 h | Potency, µM (series often up to 41.8 µM), for the others: top-dose activity change, negative = inhibition, actives largely listed as inhibitors | 340,000 compounds, 3.4% hits | AID 651820, 2012; note: % is set by controls: 0 for no effect and ±100 for the full control effect
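Antiviral activity was scored by luciferase reporter output from cells infected with HCVcc-Cre (~0.5 moi) in presence of compound, 44 h infection period, cells seeded 1,000/well 4 h prior.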
Vaccinia mCherry = qHTS for Stage-Specific Inhibitors of Vaccinia Orthopoxvirus: mCherry Reporter Primary qHTS. 310,000 compounds, 0.63% hits. Potency, µM (titrated, usually from 36.5 µM), inactives show at the highest dose activity change, negative = inhibition, usual class: inhibitors. Vaccinia virus mCherry reporter infection, fluorescence. AID 720579, 2013; calls by dose curve; tested in A549 cells; note: % is set by controls: 0 for no effect and ±100 for the full control effect; nearly all actives have a fitted effect of over 35% in size
Pf growth 96h = Primary qHTS for delayed death inhibitors of the malarial parasite plastid, 96 hour incubation. 320,000 compounds, 6.9% hits. Potency, µM (top dose mostly 28.7 µM), without a hit: at the highest dose activity change, negative = inhibition, actives largely listed as inhibitors. P. falciparum luciferase reporter growth, 96 h; note: % is set by controls: 0 for no effect and ±100 for the full control effect
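Compounds incubated with erythrocytes infected by luciferase-expressing P. falciparum (2% hematocrit, 0.05% parasitemia final) for 96 hours, 37 C in 5% CO2. Growth inhibition scored as decreased luciferase luminescence.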
Vaccinia Venus = qHTS for Stage-Specific Inhibitors of Vaccinia Orthopoxvirus: Venus Reporter Primary qHTS; Vaccinia virus Venus reporter expression, fluorescence; Potency, µM (titrated, usually from 36.5 µM), without a hit: at the highest dose activity change, negative = inhibition, usual class: inhibitors; 330,000 compounds, 0.46% hits; AID 720580, 2013; calls by dose curve; tested in A549 cells; note: % is set by controls: 0 for no effect and ±100 for the full control effect; nearly all actives have a fitted effect of over 30% in size
NS1 function inh = qHTS Assay for Inhibitors of Influenza NS1 Protein Function; Potency, µM (doses to about 46.1 µM), for inactives: top-dose activity, positive = more growth; 270,000 compounds, 0.4% hits; calls by dose curve; note: actives are rising curves; nearly all actives have a fitted effect of over 50% in size
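OD600 was taken as the measure of yeast growth restored by compound in an NS1-expressing S. cerevisiae strain. Cells had been washed out of glucose medium and diluted 1:100 into galactose -URA medium, pH 6.0.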
* = called active by the depositor; i = inactive; ? = inconclusive; · = no result shown; [ ] = remark or other dose. Unless noted, calls come from the whole dose curve; as a rule, active = well fitted inhibition curve with a large enough effect; inconclusive = small, poorly fitted or top-dose-only effect, or another doubt; inactive = no such curve, though single readings can be large or run the other way. Potency is the fitted concentration of half-maximal effect.

SMILES	Pf growth 48h	HCV inhibitor	Vaccinia mCherry	Pf growth 96h	Vaccinia Venus	NS1 function inh
C/C(=N/N=C1/NC(=O)CC(C(=O)O)S1)c1ccccc1 (stereo not given)	44%	-9%	-6%	34%	5%	10%
CCOc1ccc(N(C)S(=O)(=O)c2ccc(C)c(C(=O)NCc3cccs3)c2)cc1	?	14µM*	·	?	·	·
Cc1cc(NC(=O)CCC(=O)N(Cc2cccs2)C(C(=O)NC2CCCC2)c2ccncc2)no1 (stereo not given)	-28%	-9%	-1%	18%	-22%	-131%
COc1cccc(C2C(C(=O)c3sc(C)nc3C)=C(O)C(=O)N2CCN(C)C)c1OC (stereo not given)	4%	·	·	-19%	·	8.9µM*
Cc1ccc2c(c1)cc1c(=O)n(CC(=O)NCCN3CCCC3)nc(C)n12	24%	-8%	·	9.3µM*	·	1%
CCOc1ccc(NC(=O)CNC(=O)c2nn(-c3ccc(OC)cc3)c(=O)c3ccccc23)cc1	9.3µM*	-5%	-5%	-10%	-13%	26%
Cc1cccc(N2C(=O)CSC2c2cccnc2)c1 (stereo not given)	·	21%	i	-7%	-8%	13%
O=C(Nc1nnc(C2CC2)s1)C1CCCCN1S(=O)(=O)c1ccccc1 (stereo not given)	13µM*	-9%	i	-10%	-3%	-4%
O=C(O)c1ccc(S(=O)(=O)NC2CCCCCC2)cc1	12%	7%	·	12µM*	·	-5%
CC(=O)Nc1sc2c(c1CN1CCN(c3ccc(F)cc3)CC1)CCCC2	·	?	-27%	9.3µM*	-17%	-10%
COc1ccc(C(C(=O)NC(C)(C)C)n2c(COc3ccc(C)cc3)nc3ccccc32)cc1 (stereo not given)	·	·	-19%	·	-23%	·
COc1cccc(C(=O)NC2CC3CCCC(C2)N3CC(=O)Nc2ccc(N(C)C)cc2)c1 (stereo not given)	?	?	-19%	12µM*	-18%	-36%
Cc1cc(NC(=O)CN2C(=O)NC(Cc3ccccc3)C2=O)no1 (stereo not given)	·	6%	·	5%	-9%	7%
O=C(NCc1ccccc1)c1nccnc1CO	-21%[0.00184 µM]	27%	i	10µM*	-1%	6%
CC(C)(C)[C@H]1C=C(C(=O)N2CCN(Cc3ccccc3)CC2)O[C@@H](OCCCCO)C1	?	11%	i	?	-10%	-8%
CCC1CCCCN1C(=O)CCCOc1ccccc1 (stereo not given)	·	0%	-13%	89%	-8%	-1%
Cc1cccc(N(Cc2ccccc2)C(=O)C2CCN(C(=O)c3ccccc3C)CC2)c1	12µM*	?	-14%	10µM*	-26%	·
COCCCNC(=O)c1ccc(OC)c(OC2CCN(C(C)C)CC2)c1	-34%	22µM*	·	?	·	-6%
NS(=O)(=O)c1ccc(CNc2ncnc3sccc23)cc1	-14%	-5%	29%	12%	0%	0%
Cc1ccc(CNC(=O)c2cc(-c3ccccc3C)nn2CC2CC(c3cccnc3)=NO2)cc1 (stereo not given)	·	?	i	·	-24%	·
O=C(O)/C(=C/c1ccco1)NC(=O)c1ccc(Br)o1	?	9%	-13%	13µM*	-6%	7%
O=C(CCN1C(=O)/C(=C\c2ccccc2)SC1=S)NNC(=O)c1cccnc1	14%	14%	-7%	-47%	-8%	1%
c1ccc2c(-c3ccncc3)c[nH]c2c1	?	7.9µM*	-21%	·	7%	-87%
CCOc1cc(N2CCOCC2)c(OCC)cc1NC(=O)COC(=O)CCOc1ccc(C(C)(C)C)cc1	-9%	12%	i	1%	-12%	·
CN(CC(=O)Nc1ccc(Cl)cc1)C(=O)c1ccc(N2CCCC2=O)cc1	37%	22%	·	57%	·	·
COc1ccc(CCNC(=O)Cn2nc(C(=O)O)c3ccccc3c2=O)cc1OC	28%	7%	·	24%	·	·
O=C1/C(=C\c2cc(Cl)c(O)c(Cl)c2)SC(=S)N1Cc1ccccc1	?	?	-5%	?	i	1%
Cc1ccccc1C1=NC(C(F)(F)F)(C(F)(F)F)c2c(n(C)c(=O)n(C)c2=O)N1	?	?	i	?	-22%	16%

High-throughput results from PubChem.
